PubChem BioAssay AID602393 (Broad Institute, 2012)
The whole screen tested about 350,000 compounds, of which about 7,000 (2%) were called active. This excerpt belongs to a sample that is enriched for actives. Values without a mark were called inactive. No stated cut-off is given here; in the data, active means activation above about 40%; inconclusive means no clear call, values can overlap the other calls; inactive means below that.

Test: raisers of Bmi1 knock-in reporter signal – mouse ES cells, Bmi1 luciferase knock-in, single point, esBAF inhibitor project, primary screen (AID 602393);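 further: 0% = median of the plate's neutral control wells and 100% = double that signal; a rise in the Bmi1 reporter signal indicates esBAF inhibition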
Settings: 24 h, at 12.5 µM, hits give high values, 100% = twice the neutral-well signal

Row | Compound | reporter increase
1 | O=C(CC(F)(F)F)N1C[C@H]2[C@@H](c3ccccc31)[C@H](CO)N2C(=O)Cc1cccnc1 | -1.13%
2 | COc1ccccc1S(=O)(=O)N[C@@H]1CC[C@@H](CCn2cc(C3CCCCC3)nn2)O[C@H]1CO | 4.02%
3 | CCCCCOc1ccc(/C=C/C(=O)NCCc2nc3ccccc3[nH]2)cc1OC | 1.93%
4 | C[C@@H]1CN([C@@H](C)CO)C(=O)Cc2cc(NC(=O)CCCCCC(=O)Nc3ccccc3N)ccc2O[C@H]1CN(C)Cc1ccc(Cl)c(Cl)c1 | -6.35%
5 | O=C(NCCc1ccccc1)c1cccc(NC(=O)c2ccccc2)c1 | 42.6% (active)
6 | C[C@H](CO)N1C[C@H](C)[C@@H](CN(C)Cc2ccccn2)Oc2ncc(-c3cccc(F)c3)cc2C1=O | 0.648%
7 | Cc1ccccc1-c1ccc([C@@H]2[C@H](CO)N3CCCCN(S(=O)(=O)c4ccc(F)cc4)C[C@@H]23)cc1 | -4.12%
8 | COc1ccc(-n2cnc3cc(NCc4ccco4)ccc32)cc1 | 56.7% (active)
9 | O=C(Nc1ccc(N2CCOCC2)cc1)c1ccc2c(c1)OCO2 | 39.9%
10 | CN(c1ccc(C(=O)NCCC2=CCCCC2)cc1)S(C)(=O)=O | -6.11%
11 | CC(C)C#Cc1ccc2c(c1)O[C@@H](CN(C)C(=O)C1CC1)[C@H](C)CN([C@H](C)CO)S2(=O)=O | 3.19%
12 | C[C@H]1CN([C@@H](C)CO)S(=O)(=O)c2ccc(-c3cncnc3)cc2O[C@H]1CN(C)Cc1ccncc1 | 0.176%
13 | CN(C)C(=O)c1cccc(-c2ccc3c(c2)[C@H]2[C@H](CCN2C(=O)Cc2ccccc2)[C@H](CO)N3)c1 | 11%
14 | CN(C)CC(=O)N[C@@H]1CC[C@H](CC(=O)NCc2ccc(Cl)cc2)O[C@H]1CO | 2.07%
15 | CCOC(=O)C1(C)CCCN(C(=O)c2cccc(Cl)c2)C1 (configuration not stated) | -1.3%
16 | N#Cc1ccc(-c2ccc3c(c2)[C@H]2[C@H](CCN2Cc2ccc4c(c2)OCO4)[C@@H](CO)N3)cc1 | -8.59%
17 | CCOC(=O)c1cc(-c2sc(NC(=O)c3ccccc3)nc2C)n(-c2ccc(Br)cc2)n1 | 50.4% (active)
18 | C/C=C/c1ccc([C@@H]2[C@@H](CN(C)C(C)=O)N(C(=O)C3CC3)[C@H]2CO)cc1 | -1.72%
19 | COc1ccc(C2=NN(C(=O)c3ccccc3C(=O)O)C(c3ccccc3O)C2)cc1 (configuration not stated) | 74.8% (active)
20 | CO[C@@H]1CN(C)C(=O)c2ccc(NS(=O)(=O)c3ccc(C)cc3)cc2OC[C@@H](C)N(Cc2nccs2)C[C@H]1C | -3.84%
21 | CO[C@H]1CN(C)C(=O)c2ccc(NC(=O)Nc3ccc4c(c3)OCO4)cc2OC[C@H](C)NC[C@H]1C | 37%

Row | Compound | reporter increase
22 | Cc1ccc(S/C(=N\S(=O)(=O)c2ccc(Cl)cc2)c2ccccc2)cc1 | -7.08%
23 | O=C(Cc1ccc(Cl)cc1)NC(=S)Nc1ccccc1O | 2.82%
24 | O=C(CN1CCOCC1)NCC[C@@H]1CC[C@@H](NC(=O)Nc2ccccc2)[C@H](CO)O1 | -0.967%
25 | CCOC(=O)c1[nH]c2ccc(C)cc2c1N=C(C)N(C)C | 1.77%
26 | COc1ccc(S(=O)(=O)N(C)C)cc1NC(=O)CSc1ncccn1 | -0.957%
27 | COc1ccc(N=Cc2c(O)[nH]c3ccccc23)cc1OC | 73.5% (active)
28 | C[C@@H]1CN([C@@H](C)CO)C(=O)c2cccc(N(C)C)c2O[C@@H]1CN(C)S(=O)(=O)c1ccccc1 | 0.064%
29 | COc1cc2ccccc2cc1C(=O)Nc1ccccc1C | 71.4% (active)
30 | COCc1cn(CC[C@H]2CC[C@H](NC(=O)c3ccncc3)[C@H](CO)O2)nn1 | -3.19%
31 | CCn1c(SCC(=O)Nc2nccs2)nnc1-c1ccncc1 | -8.57%
32 | Cn1c(NN)nc2sc3c(c2c1=O)CCC3 | -3.52%
33 | Cc1cccc(S(=O)(=O)N2C[C@@H]3[C@H](c4ccccc42)[C@H](CO)N3CC2CCOCC2)c1 | 3.89%
34 | O=C(C[C@H]1C=C[C@@H](NC(=O)C2CC2)[C@H](CO)O1)NCC1CC1 | -2.61%
35 | CO[C@@H](CN(C)S(=O)(=O)c1cccc(Cl)c1)[C@H](C)CN([C@H](C)CO)S(=O)(=O)c1cccc(Cl)c1 | 6.95%
36 | COc1cc(NC(=O)COC(=O)c2ccc([N+](=O)[O-])s2)cc(OC)c1OC | -3.17%
37 | Cc1cccc(CSc2ccc(-c3cccs3)nn2)c1 | 50.5% (active)
38 | O=C(C[C@@H]1CC[C@@H](NC(=O)C2CCOCC2)[C@H](CO)O1)Nc1ccc(-c2ccccc2)cc1 | 8.43%
39 | O=C1C(=O)N(c2ccccc2)C(c2ccccc2)C1c1ccccc1 (configuration not stated) | -0.185%
40 | CN1[C@@H]2CN(C(=O)c3ccc(F)cc3)c3ccccc3[C@@H]2[C@@H]1CO | 2.63%
41 | COc1ccc(S(=O)(=O)N(C)C[C@H]2OCCCC[C@H](C)Oc3ccc(NC(=O)Nc4ccc(F)cc4)cc3C(=O)N([C@@H](C)CO)C[C@H]2C)cc1 | 0.828%
42 | C[C@H](NC(=O)C[C@H]1C=C[C@H](NS(=O)(=O)c2cccc(F)c2)[C@@H](CO)O1)c1ccccc1 | -4.57%

Row | Compound | reporter increase
43 | CC(C)c1cccc(-c2csc(C(O)c3ccccc3)n2)c1 (configuration not stated) | 38.6%
44 | OC(c1ccccc1)c1nc(-c2cnc3ccccc3c2)cs1 (configuration not stated) | 50.7% (active)
45 | O=C(Nc1ccc(Oc2ccccc2)cc1)c1ccco1 | 45.8% (active)
46 | O=C(c1c(Cl)nc2sccn12)N1CCCc2ccccc21 | -5.89%
47 | CCCNC(=O)C[C@H]1CC[C@H]2[C@H](COc3ccc(NC(=O)CC)cc3C(=O)N2C)O1 | 2.93%
48 | O=C(Nc1cccc(Cl)c1)N1C[C@@H]2[C@H](c3ccccc31)[C@H](CO)N2C(=O)C1CC1 | -2.51%
49 | C[C@@H]1CN([C@@H](C)CO)C(=O)c2cc(NC(=O)Nc3ccc4c(c3)OCO4)ccc2O[C@@H](C)CCCCO[C@H]1CN(C)C(=O)Nc1ccc(C(F)(F)F)cc1 | 0.715%
50 | O=C(NC1CCCC1)c1cc(-c2ccccc2)on1 | 18.8%
51 | CC(C)(C)NC(=O)c1cc(NC(=O)c2ccco2)cc(NC(=O)c2ccco2)c1 | -7.07%
52 | O=C(C[C@@H]1CC[C@@H]2[C@H](COC[C@H](O)CN2C(=O)Cc2ccccc2)O1)NC1CCC1 | -8.39%
53 | Cc1cccc(C(=O)Nc2ccc(Oc3cnccn3)cc2)c1 | 45% (active)
54 | CCCNC(=O)[C@H]1[C@H](CO)[C@H]2Cn3c(ccc(C4=CCCC4)c3=O)[C@H]2N1C(=O)CC1CC1 | -1.14%
55 | CCOc1ccc(Nc2oc(Cc3ccccc3)nc2C#N)cc1 | 52% (active)
56 | CCC(=O)Nc1ccc2c(c1)C(=O)N(C)C[C@H](OC)[C@H](C)CN(C(=O)C1CCC1)[C@@H](C)CO2 | -5.69%
57 | C[C@@H]1CN([C@@H](C)CO)C(=O)Cc2cc(NS(=O)(=O)c3ccc(Cl)cc3)ccc2O[C@H]1CN(C)CC1CCCCC1 | 3.84%
58 | Cc1c(C(=O)OCC(=O)N2CCCC2=O)oc2ccccc12 | 18.9%
59 | O=C(C[C@H]1C=C[C@H](NC(=O)C2CCOCC2)[C@@H](CO)O1)NCC1CC1 | -1.58%
60 | COc1ccc(C2CC(c3ccccc3)=NN2C(=O)c2ccc(Cl)c([N+](=O)[O-])c2)cc1 (configuration not stated) | -0.268%
61 | COc1ccc(OCc2cc(C(=O)NCC3(C)COC3)no2)c(Cl)c1 | 42.9% (active)
62 | O=C(Nc1cc(F)ccc1F)c1ccc2c(=O)n3c(nc2c1)CCC3 | 54.2% (active)
63 | CCNC(=O)[C@@H]1[C@@H](CO)[C@@H]2Cn3c(ccc(-c4ccncc4)c3=O)[C@@H]2N1Cc1cc(F)ccc1F | -2.84%

Row | Compound | reporter increase
64 | O=C(C[C@H]1CC[C@H](NC(=O)c2ccc3c(c2)OCO3)[C@H](CO)O1)NCc1ccc(Oc2ccccc2)cc1 | -8.21%
65 | COC(=O)C[C@@H]1CC[C@H]2[C@H](COc3ccc(NC(=O)c4cccs4)cc3C(=O)N2C)O1 | 2.44%
66 | CO[C@H]1CN(C)C(=O)c2cc(NS(=O)(=O)CC(F)(F)F)ccc2OC[C@@H](C)N(C(=O)c2ccc3c(c2)OCO3)C[C@@H]1C | 2.12%
67 | C[C@@H]1CN([C@H](C)CO)C(=O)c2ccccc2-c2ccccc2CO[C@H]1CN(C)C(=O)CCC(F)(F)F | -0.31%
68 | CC(C)CC#Cc1cnc2c(c1)C(=O)N([C@H](C)CO)C[C@H](C)[C@@H](CN(C)Cc1ccccc1C(=O)O)O2 | -5.98%
69 | Cc1ccc2nc(Nc3ccccc3)cc(C)c2c1 | 48.3% (active)
70 | O=C(C[C@@H]1C=C[C@@H](NS(=O)(=O)c2ccccc2)[C@@H](CO)O1)NCc1ccccc1F | -1.71%
71 | O=S(=O)(c1ccc(SCc2ccccc2)nc1)N1CCCCCC1 | 8.09%
72 | O=C(NCC1CCCCC1)NCC1CCCCC1 | 44.8% (active)
73 | C/C=C/c1ccc2c(c1)O[C@@H](CN(C)S(C)(=O)=O)[C@@H](C)CN([C@H](C)CO)S2(=O)=O | -0.163%
74 | O=C(Cc1ccccc1)N1C[C@@H]2[C@H](c3ccccc31)[C@@H](CO)N2C(=O)Nc1ccc(F)cc1 | -2.51%
75 | O=C(Oc1ccc([N+](=O)[O-])cc1)c1ccc2ccccc2n1 | 0.987%
76 | CCC(=O)N1[C@@H]2c3ccc(-c4ccc(F)cc4)c(=O)n3C[C@H]1[C@H](CO)[C@H]2C(=O)N(C)C | -3.81%
77 | O=C(COC(=O)c1ccccc1)c1ccc2c(c1)OCCO2 | 1.23%
78 | Cc1nn(-c2ccccc2)c(CC(C)(C)C(=O)O)c1C(=O)O | -1.54%
79 | CO[C@@H]1CN(C)C(=O)c2cc(NS(=O)(=O)Cc3ccccc3)ccc2OC[C@H](C)NC[C@H]1C | -0.575%
80 | Cc1ccc(C(=O)COC(=O)c2cccc(N3C(=O)c4c(C)nc5ccccc5c4C3=O)c2)cc1C | 21.8% (active)
81 | Brc1ccccc1C1N=C(c2ccccc2)NO1 (configuration not stated) | 54.3% (active)
82 | CO[C@H]1CN(C)C(=O)c2cc(NC(=O)Nc3cccc(F)c3)ccc2OC[C@@H](C)N(C)C[C@@H]1C | 1.05%
